Most compounds without a hit are left out; they make up all but 1.6% or so of the library.
HUVEC tox IL1B: cytotoxicity in IL-1B stimulated HUVEC, primary screen, cytotoxicity control for IL-1B NFkB translocation project, imaging, Hoechst nuclear count, IL-1B stimulus; cell count reduction, % at 2 µM; AID 845, 2007; 0.41% of 94,000 active; HUVEC cell count loss;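 active = cell count reduction more than 3 SD above the screen-wide mean, cut at about 70% in these data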;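 also: normalized per plate to untreated control cells as the no-loss baseline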
HUVEC tox TNFa: cytotoxicity in TNFa-stimulated HUVEC, primary screen, cytotoxicity control for VCAM1 expression modulator project, imaging, Hoechst nuclei count; HUVEC TNFalpha-stimulated, Hoechst cell count; cell count reduction, % at 2 µM; 0.17% of 93,000 active;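 active = cell count reduction exceeding the screen mean by over 5 SD, scaled to untreated wells per plate, cut at about 78% in these data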;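 also: cells counted after 24 h of TNF alpha exposure following the 1 h pretreatment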
cytoskel mod: modifiers of F-actin cytoskeleton organization, primary screen, imaging, HUVEC, phalloidin staining, high-content imaging; HUVEC TNFa F-actin phalloidin imaging; inhibition, % at 2 µM; 0.18% of 91,000 active; AID 836, 2007;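 active = inhibition above the batch mean plus 3 SD and confirmed as a hit by visual image inspection, cut at about 30% in these data, passing the limit was not always enough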
VCAM1 TNFa inh: inhibitors of TNFa-induced VCAM1 expression, primary screen, imaging, HUVEC, TNFa stimulus, immunofluorescence. HUVEC TNFa-induced VCAM-1 immunofluorescence, high-content imaging. inhibition, % at 2 µM. 0.48% of 95,000 active. AID 802, 2007;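 active = inhibition above the batch mean plus 3 SD, with images confirmed as a hit by eye, cut at about 37% in these data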;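 also: 0% = TNF-stimulated DMSO wells and 100% = unstimulated control wells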
NFkB transloc inh: inhibitors of IL-1B driven NFkB p65 nuclear import, primary screen, imaging, HUVEC, IL-1B stimulus, high-content imaging. AID 796, 2007. inhibition, % at 2 µM. HUVEC IL-1B NFkB p65 nuclear translocation imaging. 0.43% of 94,000 active;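 active = inhibition above about 30% together with a positive call from visual inspection of the well image, limit read from the data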;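 also: nuclear over cytoplasmic p65 intensity ratio measured by imaging; 0% = IL-1B stimulated DMSO wells and 100% = unstimulated DMSO wells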
IL1B NFkB pot: enhancers of NFkB p65 translocation in HUVEC – imaging, IL-1B stimulus, high-content imaging, primary screen | 0.3% of 94,000 active | HUVEC IL-1B NFkB p65 nuclear translocation imaging | activation, % at 2 µM;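 active = activation above 40%, about the mean plus 3 SD, also judged a hit on visual image review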;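 also: percent activation is computed from the nuclear over cytoplasmic p65 intensity ratio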
Numbers without * were called inactive.

What do the screens show for `COCCCNC(=S)NC1CC2CCCC(C1)N2Cc1ccco1` (stereo not drawn)?
HUVEC tox IL1B: -5; HUVEC tox TNFa: -7; cytoskel mod: 68*; VCAM1 TNFa inh: 1; NFkB transloc inh: 0; IL1B NFkB pot: 0

What do the screens show for `CC1CCCC(NC(=O)COC(=O)Cc2ccsc2)C1C` (stereo not drawn)?
HUVEC tox IL1B: -22; HUVEC tox TNFa: -10; cytoskel mod: 2; VCAM1 TNFa inh: 0; NFkB transloc inh: -21; IL1B NFkB pot: 21

How did Cc1ccc(C)c(N2CCN(C(=O)c3ccc(CS(=O)(=O)c4ccccc4C)o3)CC2)c1 do in these assays?
HUVEC tox IL1B: -23; HUVEC tox TNFa: 8; cytoskel mod: -14; VCAM1 TNFa inh: 20; NFkB transloc inh: -11; IL1B NFkB pot: 11

How did CC(C)(C)C(=O)Nc1nnc(Cc2ccccc2)s1 do in these assays?
HUVEC tox IL1B: -26; HUVEC tox TNFa: -39; cytoskel mod: 9; VCAM1 TNFa inh: -9; NFkB transloc inh: -42; IL1B NFkB pot: 42*

What do the screens show for `Cc1cc(C)n2c(SCc3ccccc3Cl)nnc2n1`?
HUVEC tox IL1B: 27; HUVEC tox TNFa: -15; cytoskel mod: -11; VCAM1 TNFa inh: 18; NFkB transloc inh: 31*; IL1B NFkB pot: -31

How did CCCn1nc2cc(C(=O)NCCc3cccs3)ccc2c1OCC do in these assays?
HUVEC tox IL1B: 8; HUVEC tox TNFa: 19; cytoskel mod: -18; VCAM1 TNFa inh: 25; NFkB transloc inh: -5; IL1B NFkB pot: 5

How did Cc1cc(C(N)=O)c2cc(Br)ccc2n1 do in these assays?
HUVEC tox IL1B: -40; HUVEC tox TNFa: -6; cytoskel mod: -3; VCAM1 TNFa inh: -17; NFkB transloc inh: -18; IL1B NFkB pot: 18

What do the screens show for `N/C(CN1CCCC1=O)=N\OC(=O)c1ccccc1Cl`?
HUVEC tox IL1B: -8; HUVEC tox TNFa: -15; cytoskel mod: 9; VCAM1 TNFa inh: -5; NFkB transloc inh: -16; IL1B NFkB pot: 16

How did CCOC(=O)c1nnn(-c2nonc2N)c1-c1ccccc1 do in these assays?
HUVEC tox IL1B: 1; HUVEC tox TNFa: -26; cytoskel mod: -12; VCAM1 TNFa inh: 8; NFkB transloc inh: -42; IL1B NFkB pot: 42*

How did Cc1cc(N)n2ncc(-c3ccc(Cl)cc3)c2n1 do in these assays?
HUVEC tox IL1B: -6; HUVEC tox TNFa: -1; cytoskel mod: -14; VCAM1 TNFa inh: 1; NFkB transloc inh: 4; IL1B NFkB pot: -4

How did CCOC(=O)c1cccc(NS(=O)(=O)c2ccc(NC(C)=O)cc2)c1 do in these assays?
HUVEC tox IL1B: -86; HUVEC tox TNFa: -3; cytoskel mod: -18; VCAM1 TNFa inh: -13; NFkB transloc inh: -2; IL1B NFkB pot: 1

What do the screens show for `CCN(CC)S(=O)(=O)c1cc(F)ccc1OC`?
HUVEC tox IL1B: 77*; HUVEC tox TNFa: -14; cytoskel mod: 0; VCAM1 TNFa inh: 0; NFkB transloc inh: 6; IL1B NFkB pot: -6

What do the screens show for `COc1cc(C)c(S(=O)(=O)N2CCN(C)CC2)cc1C`?
HUVEC tox IL1B: 2; HUVEC tox TNFa: -2; cytoskel mod: -2; VCAM1 TNFa inh: 12; NFkB transloc inh: -14; IL1B NFkB pot: 14

What do the screens show for `COc1ccc(C(=O)c2ccc(OC)c(OC)c2)cc1OC`?
HUVEC tox IL1B: 9; HUVEC tox TNFa: -29; VCAM1 TNFa inh: 8; NFkB transloc inh: 1; IL1B NFkB pot: 1

How did CCOC(=O)/C=C/S(=O)(=O)c1ccc(NC(C)=O)cc1 do in these assays?
HUVEC tox IL1B: -8; HUVEC tox TNFa: 18; cytoskel mod: 9; VCAM1 TNFa inh: -20; NFkB transloc inh: 33*; IL1B NFkB pot: -33

How did O=C(Nc1nnc(Cc2ccccc2)s1)c1ccco1 do in these assays?
HUVEC tox IL1B: 1; HUVEC tox TNFa: 6; VCAM1 TNFa inh: 13; NFkB transloc inh: -13; IL1B NFkB pot: 13

What do the screens show for `Cc1cc(NC(=O)NC(=O)c2cccc(OC(F)(F)C(F)F)c2)n[nH]1`?
HUVEC tox IL1B: -29; HUVEC tox TNFa: 12; cytoskel mod: -8; VCAM1 TNFa inh: 91*; NFkB transloc inh: -2; IL1B NFkB pot: 2

Source: PubChem (Columbia University Molecular Screening Center)
